The source of these data is ChEMBL document CHEMBL1961873, “Compounds: GSK PKIS; Assays: Nanosyn kinase panel” (2012).

In one assay the target is T1, Ephrin type-A receptor 3 (Homo sapiens) (UniProt P29320).
T1 sequence (whole entry): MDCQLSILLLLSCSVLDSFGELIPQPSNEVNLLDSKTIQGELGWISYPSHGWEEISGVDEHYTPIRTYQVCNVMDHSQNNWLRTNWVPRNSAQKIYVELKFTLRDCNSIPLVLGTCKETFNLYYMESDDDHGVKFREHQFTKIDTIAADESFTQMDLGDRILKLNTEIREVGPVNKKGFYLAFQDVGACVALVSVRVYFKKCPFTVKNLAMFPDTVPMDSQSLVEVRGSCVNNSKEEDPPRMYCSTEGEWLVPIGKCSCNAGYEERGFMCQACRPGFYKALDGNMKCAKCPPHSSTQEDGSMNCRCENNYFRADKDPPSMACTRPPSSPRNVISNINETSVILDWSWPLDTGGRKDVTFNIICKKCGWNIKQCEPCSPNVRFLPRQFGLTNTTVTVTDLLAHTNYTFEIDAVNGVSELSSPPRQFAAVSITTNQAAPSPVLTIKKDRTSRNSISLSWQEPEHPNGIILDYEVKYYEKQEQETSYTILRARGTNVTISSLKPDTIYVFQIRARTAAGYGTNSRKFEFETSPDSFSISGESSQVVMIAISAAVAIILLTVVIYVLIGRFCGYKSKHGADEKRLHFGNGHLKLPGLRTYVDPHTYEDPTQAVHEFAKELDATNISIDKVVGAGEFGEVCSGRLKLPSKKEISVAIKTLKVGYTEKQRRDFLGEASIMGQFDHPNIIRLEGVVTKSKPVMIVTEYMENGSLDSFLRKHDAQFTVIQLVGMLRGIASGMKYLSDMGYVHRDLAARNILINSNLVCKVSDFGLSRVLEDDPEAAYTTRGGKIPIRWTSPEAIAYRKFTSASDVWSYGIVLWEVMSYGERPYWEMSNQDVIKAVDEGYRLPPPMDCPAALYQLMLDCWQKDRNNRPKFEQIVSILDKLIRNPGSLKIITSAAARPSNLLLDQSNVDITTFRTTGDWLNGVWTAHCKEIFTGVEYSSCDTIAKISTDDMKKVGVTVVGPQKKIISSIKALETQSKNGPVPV
Particulars: at 0.1 µM.
For the molecule `CN(C)C(=O)O[C@H]1CN[C@H](C#Cc2cc3ncnc(Nc4ccc(OCc5cccc(F)c5)c(Cl)c4)c3s2)C1`, the inhibition was 2.97%.

As for `CCS(=O)(=O)c1ccc(OC)c(Nc2ncc(-c3cccc(OC)c3)o2)c1`, the inhibition stood at 5.57%.

Take `COc1cc2ncn(-c3cc(OCc4ccccc4S(C)(=O)=O)c(C#N)s3)c2cc1OC`: the inhibition came to 8.09%.

On to `[O-][S+]1CCN(Cc2ccc(-c3ccc4ncnc(Nc5ccc(OCc6ccccc6)c(Cl)c5)c4c3)o2)CC1`, for which the inhibition was -1.64%.

As for `OCc1ccc(-c2nc(-c3ccccn3)c(-c3ccc4c(c3)OCO4)[nH]2)cc1`, the inhibition was found to be 6.06%.

As for `COc1cc(/C=N/Nc2ncnc3c2cnn3C(C)C)ccc1O`, the inhibition is 3.55%.

Regarding `Nc1nccc(-c2c(-c3ccc(F)cc3)nn3cc(C(F)(F)F)ccc23)n1`, the inhibition amounted to 0.75%.

Consider `CN(C)CCCn1c(-c2nonc2N)nc2cnccc21`, for which the inhibition was 4.17%.

As for `COc1cc(Nc2nccc(-c3cnn4ncccc34)n2)cc(OC)c1`, the inhibition came to 3.17%.

With `NS(=O)(=O)c1cccc(-c2cc3ccncc3cc2OCc2ccccc2)c1`, the inhibition came to 2.7%.

Regarding `CN1CCN(C(=O)c2ccc(NC(=O)Nc3ccc(N(C)c4ccnc(Nc5ccc(CS(C)(=O)=O)cc5)n4)cc3)cc2)CC1`, the inhibition turned out to be 0.72%.

With `Cc1ccc2c(c1)/C(=N/Nc1ccc(S(N)(=O)=O)cc1)C(=O)N2`, the inhibition was -0.01%.

Regarding `Cc1ccc(NC(=O)CC2CC2)cc1-c1ccc(C(=O)NCC2CC2)cc1`, the inhibition came out at 3.45%.

Regarding `CN(c1ccc(NC(=O)Nc2ccc(OC(F)(F)F)cc2)cc1)c1ccnc(Nc2cccc(S(N)(=O)=O)c2)n1`, the inhibition came out at 5.58%.

Turning to `C[C@@H](Oc1cc(-n2cnc3ccc(OC[C@@H](O)CO)cc32)sc1C(N)=O)c1ccccc1Cl`, the inhibition was -2.37%.

As to `Cc1ccc(C(=O)NC2CC2)cc1-c1ccc2[nH]ncc2c1`, the inhibition is -6.73%.

Regarding `COc1ccc(-c2nn3ncccc3c2-c2ccnc(Nc3cccc(C(F)(F)F)c3)n2)cc1`, the inhibition came out at 4.37%.

As for `CN(C)C(=O)O[C@@H]1CN[C@@H](C#Cc2cc3ncnc(Nc4ccc(OCc5cccc(F)c5)c(Cl)c4)c3s2)C1`, the inhibition worked out at 5.64%.

Regarding `CC(C)c1ccc2c(c1)NC(=O)/C2=N/Nc1ccc(S(N)(=O)=O)cc1`, the inhibition was -0.36%.

Regarding `NS(=O)(=O)c1ccc(NC=C2C(=O)Nc3ccc4ncsc4c32)cc1`, the inhibition was found to be 5.57%.

With `C[C@@H](Oc1cc(-n2cnc3ccc(OCC4CCN(C)CC4)cc32)sc1C(N)=O)c1ccccc1C(F)(F)F`, the inhibition was -6.9%.

Regarding `CN(C)c1cc2c(Nc3ccc4c(cnn4Cc4ccccc4)c3)ncnc2cn1`, the inhibition came out at 3.01%.

Turning to `Cc1ccc(Nc2ccnc(Nc3cccc(C(N)=O)c3)n2)cc1O`, the inhibition is 14.3%.

For `CCS(=O)(=O)c1ccc(OC)c(Nc2nccc(N(C)c3ccc4c(C)n[nH]c4c3)n2)c1`, the inhibition came to 4.4%.

`COC(=O)Nc1nc2cc(Oc3ccc(NC(=O)Nc4cccc(Br)c4)cc3)ccc2[nH]1`: the inhibition stood at 13%.

`CC(C)c1ccc(Nc2nccc(-c3cnn4ncccc34)n2)cc1`: the inhibition amounted to 1.96%.

Consider `NS(=O)(=O)c1ccc(N/N=C2\C(=O)Nc3ccc(Cl)cc32)cc1`, for which the inhibition turned out to be 4.83%.

Consider `COc1cccc(-n2ncc3c(N/N=C/c4ccc(C)cc4)ncnc32)c1`, for which the inhibition turned out to be 3.28%.

As for `CCn1c(-c2nonc2N)nc2ccc(F)cc21`, the inhibition was 4.17%.

Consider `COc1cc2ncnc(Nc3ccc4c(cnn4Cc4ccccc4)c3)c2cc1OC`, for which the inhibition amounted to 1.64%.

Turning to `Nc1nccc(C#Cc2cncnc2Nc2ccc(OCc3cccc(F)c3)c(Cl)c2)n1`, the inhibition came to 1.8%.

Take `Cc1cc(-c2ccccn2)cc(C)c1/C=C/c1cncc(-c2nn[nH]n2)c1`: the inhibition stood at 3.5%.

As for `CS(=O)(=O)Nc1cccc(-c2ccc3c(NC(=O)C4CC4)n[nH]c3c2)c1`, the inhibition is 1.66%.

Take `O=C1Nc2ccc(-c3cccnc3)cc2C1=Cc1cc(Br)c(O)c(Br)c1`: the inhibition was 4.82%.

Another assay has as its target T1, Ephrin type-A receptor 3 (Homo sapiens). Particulars: at 1 µM.
As to `CN(C)C(=O)O[C@H]1CN[C@H](C#Cc2cc3ncnc(Nc4ccc(OCc5cccc(F)c5)c(Cl)c4)c3s2)C1`, the inhibition was 4.79%.

For the molecule `CCS(=O)(=O)c1ccc(OC)c(Nc2ncc(-c3cccc(OC)c3)o2)c1`, the inhibition came to 8.5%.

Regarding `COc1cc2ncn(-c3cc(OCc4ccccc4S(C)(=O)=O)c(C#N)s3)c2cc1OC`, the inhibition was determined as 13.6%.

Consider `[O-][S+]1CCN(Cc2ccc(-c3ccc4ncnc(Nc5ccc(OCc6ccccc6)c(Cl)c5)c4c3)o2)CC1`, for which the inhibition was -1.69%.

As to `OCc1ccc(-c2nc(-c3ccccn3)c(-c3ccc4c(c3)OCO4)[nH]2)cc1`, the inhibition was found to be 6.97%.

Take `COc1cc(/C=N/Nc2ncnc3c2cnn3C(C)C)ccc1O`: the inhibition is 7.89%.

Consider `Nc1nccc(-c2c(-c3ccc(F)cc3)nn3cc(C(F)(F)F)ccc23)n1`, for which the inhibition is -0.28%.

For `CN(C)CCCn1c(-c2nonc2N)nc2cnccc21`, the inhibition turned out to be 5.42%.

Consider `COc1cc(Nc2nccc(-c3cnn4ncccc34)n2)cc(OC)c1`, for which the inhibition came to 11.1%.

Regarding `NS(=O)(=O)c1cccc(-c2cc3ccncc3cc2OCc2ccccc2)c1`, the inhibition came to 3.87%.

In the case of `CN1CCN(C(=O)c2ccc(NC(=O)Nc3ccc(N(C)c4ccnc(Nc5ccc(CS(C)(=O)=O)cc5)n4)cc3)cc2)CC1`, the inhibition is 4.49%.

For `Cc1ccc2c(c1)/C(=N/Nc1ccc(S(N)(=O)=O)cc1)C(=O)N2`, the inhibition came out at 2.43%.

For `Cc1ccc(NC(=O)CC2CC2)cc1-c1ccc(C(=O)NCC2CC2)cc1`, the inhibition was 4.59%.

For `CN(c1ccc(NC(=O)Nc2ccc(OC(F)(F)F)cc2)cc1)c1ccnc(Nc2cccc(S(N)(=O)=O)c2)n1`, the inhibition was found to be 18.3%.

For the molecule `C[C@@H](Oc1cc(-n2cnc3ccc(OC[C@@H](O)CO)cc32)sc1C(N)=O)c1ccccc1Cl`, the inhibition came to 1.69%.

In the case of `Cc1ccc(C(=O)NC2CC2)cc1-c1ccc2[nH]ncc2c1`, the inhibition is -6.53%.

Consider `COc1ccc(-c2nn3ncccc3c2-c2ccnc(Nc3cccc(C(F)(F)F)c3)n2)cc1`, for which the inhibition came out at 5.21%.

Take `CN(C)C(=O)O[C@@H]1CN[C@@H](C#Cc2cc3ncnc(Nc4ccc(OCc5cccc(F)c5)c(Cl)c4)c3s2)C1`: the inhibition amounted to 1.99%.

`CC(C)c1ccc2c(c1)NC(=O)/C2=N/Nc1ccc(S(N)(=O)=O)cc1`: the inhibition is 1.64%.

As for `NS(=O)(=O)c1ccc(NC=C2C(=O)Nc3ccc4ncsc4c32)cc1`, the inhibition stood at 12.8%.

Turning to `C[C@@H](Oc1cc(-n2cnc3ccc(OCC4CCN(C)CC4)cc32)sc1C(N)=O)c1ccccc1C(F)(F)F`, the inhibition was -0.01%.

In the case of `CN(C)c1cc2c(Nc3ccc4c(cnn4Cc4ccccc4)c3)ncnc2cn1`, the inhibition worked out at 3.25%.

With `Cc1ccc(Nc2ccnc(Nc3cccc(C(N)=O)c3)n2)cc1O`, the inhibition was 33.9%.

As for `CCS(=O)(=O)c1ccc(OC)c(Nc2nccc(N(C)c3ccc4c(C)n[nH]c4c3)n2)c1`, the inhibition was 12.2%.

Regarding `COC(=O)Nc1nc2cc(Oc3ccc(NC(=O)Nc4cccc(Br)c4)cc3)ccc2[nH]1`, the inhibition came to 12.4%.

For the molecule `CC(C)c1ccc(Nc2nccc(-c3cnn4ncccc34)n2)cc1`, the inhibition was found to be 4.55%.

With `NS(=O)(=O)c1ccc(N/N=C2\C(=O)Nc3ccc(Cl)cc32)cc1`, the inhibition worked out at 4.35%.

`COc1cccc(-n2ncc3c(N/N=C/c4ccc(C)cc4)ncnc32)c1`: the inhibition was 3.46%.

For `CCn1c(-c2nonc2N)nc2ccc(F)cc21`, the inhibition amounted to 4.99%.

For the molecule `COc1cc2ncnc(Nc3ccc4c(cnn4Cc4ccccc4)c3)c2cc1OC`, the inhibition came out at 2.12%.

For the molecule `Nc1nccc(C#Cc2cncnc2Nc2ccc(OCc3cccc(F)c3)c(Cl)c2)n1`, the inhibition turned out to be 3.27%.

Consider `Cc1cc(-c2ccccn2)cc(C)c1/C=C/c1cncc(-c2nn[nH]n2)c1`, for which the inhibition amounted to 4.9%.

With `CS(=O)(=O)Nc1cccc(-c2ccc3c(NC(=O)C4CC4)n[nH]c3c2)c1`, the inhibition is -1.02%.

Take `O=C1Nc2ccc(-c3cccnc3)cc2C1=Cc1cc(Br)c(O)c(Br)c1`: the inhibition is 3.94%.
